Data published in PubChem BioAssay AID1565 (Sanford-Burnham Center for Chemical Genomics, 2009).
Screen size: about 290,000 compounds; about 3,200 (1.1%) were called active. Shown is part of a subset that was picked to be rich in actives. A number with no mark means an inactive call. No stated cut-off is given here; in the data, active means inhibition above about 60%; inactive means the rest.

What follows are compounds tested against Phosphoethanolamine/phosphocholine phosphatase (Homo sapiens) (UniProt Q8TCT1) (assay: PubChem AID 1565). Details: recombinant PHOSPHO1, absorbance phosphatase assay; at 13.3 µM; hits give high values.
Chain of Phosphoethanolamine/phosphocholine phosphatase (Homo sapiens) (Q8TCT1 whole entry, looked up): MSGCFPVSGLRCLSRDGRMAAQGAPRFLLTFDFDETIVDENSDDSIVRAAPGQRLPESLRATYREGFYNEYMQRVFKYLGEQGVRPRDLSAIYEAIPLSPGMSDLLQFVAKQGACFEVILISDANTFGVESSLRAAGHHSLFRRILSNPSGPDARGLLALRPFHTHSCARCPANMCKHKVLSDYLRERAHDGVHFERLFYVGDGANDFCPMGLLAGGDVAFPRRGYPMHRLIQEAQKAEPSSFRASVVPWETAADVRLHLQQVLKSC

| Structure (SMILES) | inhibition |
| --- | --- |
| Cc1cccc(NC(=O)c2sc3nc4c(c(-c5ccco5)c3c2N)CCC4)c1 | 67.5% (active) |
| CCc1cc(-c2n[nH]c(=S)n2CC(C)C)cs1 | -17% |
| CC(=O)c1ccc(N2CCN(C(=O)CCNC(=O)Cn3ccc4ccccc4c3=O)CC2)cc1 | 39.1% |
| CCCCCC(O)(CCN1CCCCC1)c1ccccc1 (stereo not given) | 43.7% |
| CCCc1cc(-c2n[nH]c(=S)n2Cc2ccccc2)cs1 | 82.7% (active) |
| O=S(=O)(Cc1cc(Cl)nc(-c2cccnc2)n1)c1ccccc1 | 17.6% |
| COc1ccc(CN2CCC(n3nccc3NC(=O)CCCc3ccccc3)CC2)cc1C | 37.7% |
| CC(C)(C)SCCSC1=CC(=O)CC(c2ccccc2)C1 (stereo not given) | 14.1% |
| CCOC(=O)c1c(NC(=O)CSc2nccc(=O)[nH]2)sc(C)c1C | 22.2% |
| CCCn1c(=O)c(C(=O)Nc2cc(C)ccn2)c(O)c2ccccc21 | -7.8% |
| COc1ccc(CNC(=O)C(NS(=O)(=O)c2cccc3nsnc23)C(C)C)cc1 (stereo not given) | 59.8% |
| O=C(CNC(=O)c1ccc(-c2ccccc2)cc1)OCc1ccc(Cl)cc1 | 9.5% |
| COCc1cc(=O)oc2cc(NS(=O)(=O)c3ccc(C)cc3)ccc12 | 22.5% |
| O=c1[nH]c(CSc2ncc(-c3ccc(F)cc3)n2Cc2ccco2)nc2ccccc12 | 67.4% (active) |
| CC(=O)N1c2ccc(S(=O)(=O)N3CCCC(C(=O)NCc4ccc(Cl)cc4)C3)cc2CC1C (stereo not given) | 42.6% |
| Cc1nc(NC(=O)c2ccc3c(c2)OCCO3)ccc1Br | 7.6% |
| CCCCn1c(SCc2ncc(-c3ccccc3)o2)nc2cc(S(N)(=O)=O)ccc21 | 75.4% (active) |
| CCOc1ccccc1Nc1nnc(SCc2ccc(C(=O)OC)o2)s1 | 48.3% |
| C/C(=C\c1ccco1)C1Nc2cccc3cccc(c23)N1 | 94% (active) |
| COc1cccc(NC(C)=[N+](C)CCNS(=O)(=O)c2ccc(Cl)cc2)c1 | -9% |

| Structure (SMILES) | inhibition |
| --- | --- |
| CC(C)c1ccc(S(=O)(=O)NC2CCCC2)cc1 | 24% |
| Fc1ccc(OCc2nn3c(Cn4nnc5ccccc54)nnc3s2)cc1 | 82.3% (active) |
| Cc1cccc(NS(=O)(=O)c2ccc(C(=O)NCC(C)(C)N3CCOCC3)cc2)c1C | 65.4% (active) |
| COc1cccc(CNC(=O)C2CCCN(c3ncnc4c3nc3n4CCCCC3)C2)c1 (stereo not given) | -55.9% |
| Cc1ccnc(NC(=O)C(C)N2C(=O)c3ccccc3C2=O)c1 (stereo not given) | 60% (active) |
| COc1cccc(C(=O)Nc2nnc(S(=O)(=O)N(C)c3ccccc3)s2)c1 | 41.2% |
| CCOc1cccc(C(=O)Nc2nnc(-c3cccs3)s2)c1 | 8.6% |
| S=C(NCCc1ccccc1)Nc1ccccc1 | 22.6% |
| Fc1cccc(Cc2noc(CN3CCN(c4cnccn4)CC3)n2)c1 | 62.8% (active) |
| COc1cccc2cc(C(N)=O)/c(=N\NC(=O)c3ccccc3)oc12 | 43.7% |
| CCCCSc1nnc(-c2ccc(C)cc2)o1 | 1.3% |
| Cc1ccccc1CCNC(=O)C1CCC(=O)N(Cc2ccc(Cl)cc2)C1 (stereo not given) | 27% |
| COc1ccc(-c2nnc(SCc3cccnc3)o2)cc1 | -4.4% |
| CCOc1ccc(OCc2cccc(C(=O)N(CC)CC)c2)cc1 | -26.2% |
| C=CCn1c(SCn2nnc3ccccc3c2=O)nnc1-c1ccc(Cl)cc1 | 94.8% (active) |
| Cc1ccc(CN2CCC(n3nccc3NC(=O)CCCc3ccccc3)CC2)o1 | 2.6% |
| CCCNC(=O)CCn1nc(-c2ccccc2)c2ccccc2c1=O | 19.9% |
| CC1CCCCC1NC(=O)CSc1nnc(N)s1 (stereo not given) | -3.4% |
| N#CCSc1nc2ccc(N3CCOCC3)cc2c(=O)n1CCc1ccccc1 | 81.7% (active) |
| CCCCNC(=O)CSc1nnc(-c2ccco2)n1C | 4.7% |

| Structure (SMILES) | inhibition |
| --- | --- |
| CSCc1nnc(NC(=O)c2ccc(S(=O)(=O)N3CCCCC3C)cc2)o1 (stereo not given) | 32.3% |
| Cc1cccc(NC(=O)c2nnn(-c3cccc(C(F)(F)F)c3)c2N)c1 | 11.4% |
| Cc1cc(/C=N/Nc2ccc([N+](=O)[O-])cn2)c(C)n1-c1cccc(C(=O)O)c1 | 15.9% |
| Cc1ccc(NC(=O)CCNS(=O)(=O)c2ccc3c(c2)oc(=O)n3C)cc1C | -21.8% |
| S=c1[nH]nc(-c2ccc(Cl)cc2)n1CC1CCCO1 (stereo not given) | 90.4% (active) |
| Cc1cc(=O)oc2c3c(cc(OCC(=O)NCc4ccccn4)c12)OC(C)(C)CC3 | 34.3% |
| COc1ccccc1OCCNC(=O)CCNC(=O)c1ccccc1Cl | 23.8% |
| CCc1ccc(NC(=O)CCNS(=O)(=O)c2cccs2)cc1 | 35.1% |
| Cc1ccc(C(=O)Oc2coc(CSc3nnc(NC(=O)c4cccs4)s3)cc2=O)cc1C | -10.5% |
| Clc1cc(NC2CCCCC2)ncn1 | -10.9% |
| CCc1ccc(NC(=O)CSc2nc3ccccc3c(=O)n2CCN2CCOCC2)cc1 | 2.3% |
| O=C(COC(=O)c1ccc(F)cc1)NCCCc1ccccc1 | 24.1% |
| O=C(c1ccc(OC2CCN(Cc3ccccn3)CC2)cc1)N1CCCCCC1 | 32.8% |
| COc1ccc(C(=O)C2CCCN(C(=O)c3ccc(OC)o3)C2)c(C)c1 (stereo not given) | -0.6% |
| COc1ccc(CCNS(=O)(=O)c2ccc(F)cc2)cc1OC | -6.8% |
| COc1ccc(-c2nnc(SCC(=O)c3cccs3)o2)c(OC)c1 | 28.9% |
| C/C(=N\NC(=O)c1ccc2ccccc2c1)c1cccnc1 | -19.7% |
| C/C(CC(=O)NCc1ccc(Cl)cc1)=N\NC(=O)COc1ccc(C)cc1Br | 41.6% |
| CS(=O)(=O)c1ccc(-c2nnn(CC(=O)Nc3ccc4c(c3)OCCO4)n2)cc1 | 11% |
| O=c1c2ccccc2nnn1CSc1nnnn1-c1ccccc1 | 8% |
